Screening data: PubChem, several laboratories
aSyn UTR inh: 5' untranslated region of α-synuclein, MLPCN primary screen | alpha-synuclein 5'UTR reporter, inhibitor activity | inhibition, % (tested at 7.5 µM) | 300,000 compounds, 0.82% hits; in the data active = inhibition above about 60%;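 note: H4 neuroglioblastoma cells stably carrying SNCA 5'UTR luciferase fusion; 0% = DMSO wells and 100% = positive control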
KLF5 inhibitor: suppresses KLF5 promoter-driven expression; DLD-1 KLF5 promoter-luciferase reporter, luminescence; inhibition, % at 5 µM; 290,000 compounds, 0.23% hits;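 active = inhibition above a per-plate limit of that plate's mean compound inhibition plus 3 SD, cut at about 60% in these data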;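 note: 0% = DMSO wells and 100% = LY294002 at 200 µM; higher means less KLF5 promoter-driven luciferase light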
Wee1 stabilizer: human Wee1 degradation inhibition, primary screen | HeLa Luc-Wee1K328M stability, luciferase luminescence; 100% = proteasome inhibitor MG132 effect | reporter increase, % at 5 µM | 220,000 compounds, 1.2% hits | AID 1321;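 active = activation above the mean of all tested compounds plus 3 SD, set per screening run, cut at about 8.8% in these data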;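 note: cells exposed to compound for 20 h before luminescence read; 0% = DMSO alone and 100% = MG132 at 30 µM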
Target sequence (P30291 whole entry K328M): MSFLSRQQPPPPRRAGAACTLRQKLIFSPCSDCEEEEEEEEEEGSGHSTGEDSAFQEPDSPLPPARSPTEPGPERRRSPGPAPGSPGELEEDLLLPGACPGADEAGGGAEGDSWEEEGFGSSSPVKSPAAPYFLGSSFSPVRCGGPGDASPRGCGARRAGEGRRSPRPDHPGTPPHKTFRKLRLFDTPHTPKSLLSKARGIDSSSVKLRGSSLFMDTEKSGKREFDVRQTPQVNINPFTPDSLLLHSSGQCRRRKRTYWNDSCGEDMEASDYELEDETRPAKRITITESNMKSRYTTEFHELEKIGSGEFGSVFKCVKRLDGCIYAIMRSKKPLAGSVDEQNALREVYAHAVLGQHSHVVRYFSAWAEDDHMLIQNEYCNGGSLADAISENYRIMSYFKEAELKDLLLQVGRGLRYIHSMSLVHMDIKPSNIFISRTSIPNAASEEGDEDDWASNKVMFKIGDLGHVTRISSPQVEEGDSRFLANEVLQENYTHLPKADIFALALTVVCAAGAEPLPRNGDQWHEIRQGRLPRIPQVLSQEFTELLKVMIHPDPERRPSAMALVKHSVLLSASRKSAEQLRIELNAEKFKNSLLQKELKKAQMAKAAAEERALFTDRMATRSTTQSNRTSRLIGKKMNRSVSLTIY
HIF activator: HIF pathway transcriptional activation. AID 1910. activation, % at 7.5 µM (by protocol). U2OS HRE-luciferase reporter, luminescence; normalized: DMSO 0%, desferrioxamine 100%. 300,000 compounds, 0.32% hits;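 active = mean activation of at least 10% of the iron chelator positive control signal, with at least half of replicates also reaching 10%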
Platelet DG rel: platelet dense granule release activity; inhibition, %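 (compounds screened at 7.5 µM in platelet-rich plasma)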; 300,000 compounds, 0.22% hits; AID 1663; human platelet-rich plasma, SFLLRN dense granule ATP release, luminescence;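 active = mean replicate score, as percent of positive control, at or above 50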
* hit, by the source's call; ? = inconclusive; . = no result shown. Shown are actives, neighbours in structure and some others; about 2.1% of the full set was active somewhere.

SMILES	aSyn UTR inh	KLF5 inhibitor	Wee1 stabilizer	HIF activator	Platelet DG rel
O=C(NCCCn1ccnc1)Nc1ccc2c(c1)OCO2	-107	-30	.	1	-5
Cc1nn(CC(C)C)c2sc(C(=O)NC3CC(C)(C)NC(C)(C)C3)cc12	-2	-13	.	0	-20
Cc1cc(=O)n(C)c2ccc(S(=O)(=O)N3CCOCC3)cc12	-10	-22	.	2	0
O=C(NC1CCN(S(=O)(=O)c2ccccc2F)CC1)c1cccnc1	4	-23	.	0	7
Cc1ccc2nc(N3CCN(c4cccc(C)c4C)CC3)c3nnnn3c2c1	25	-9	10*	0	0
CCCOC(c1ccccc1)(c1ccc(C(F)(F)F)cc1)C(Oc1nc(C)cc(C)n1)C(=O)O (centres undefined)	?	70*	.	-1	-3
Cc1ccc2[nH]c(-c3ccccc3)cc(=O)c2c1	89*	57	0	3	2
CCOc1ccc(C(=O)Oc2ccc(NC(C)=O)cc2)cc1	80*	-3	0	-1	10
N#Cc1cnn2c1nc(N1CCCCC1)c1ccccc12	64*	7	-1	0	2
O=C(Nc1nnc(C(F)(F)F)s1)c1ccc(Br)s1	-75	-104	9.8*	2	3
O=C(NNC(=O)c1ccccc1[N+](=O)[O-])c1csc(N2CCOCC2)n1	0	.	.	0	-3
COc1ccccc1-c1cc(C(=O)NC2CCN(C)CC2)c2ccc(Cl)c(C)c2n1	101*	-20	.	0	0
O=C(c1ccc(Cl)c([N+](=O)[O-])c1)N(c1ccccn1)c1ccccn1	-98	15	-2	0	21
N#C/C(=C\c1c(Oc2ccccc2F)nc2ccccn2c1=O)C(=O)NC1CCS(=O)(=O)C1 (centres undefined)	16	-6	.	0	5
N#CCSc1nnc(CNc2ccc(F)cc2)o1	-1	-35	1	0	6
CC1CCN(S(=O)(=O)c2cccc(C(=O)Nc3ccccc3)c2)CC1	-11	-25	1	-1	-7
COc1ccc(Oc2nccc(-c3ccc(F)cc3)c2C#N)cc1	-82	-34	12*	1	0
CCSc1nc(O)cc(=O)[nH]1	0	-23	11*	-4	1
O=C(NCc1cccc(OC(F)(F)F)c1)C1CCC(=O)N(Cc2cccc(F)c2)C1 (centres undefined)	7	-10	.	-1	-6
Cc1cccnc1Nc1nc(-c2ccccc2)cs1	-128	-135	.	2	22
CCOc1ccc(CSc2nc(C)cc(COC)c2C#N)cc1OCC	23	-12	.	-1	-1
COc1cccc2cc(C(=O)NC3CC4CCC3C4)oc12 (centres undefined)	-26	-45	.	-1	2
Cc1cc(C)c2c(N)c(C(=O)c3ccc(Cl)cc3)sc2n1	-56	-9	1	1	17
CCN=C1S/C(=C\c2cc(OCC)c(O)cc2Br)C(=O)N1CC	21	-9	-1	1	2
Clc1ccc(OCc2cn3cccnc3n2)c2ncccc12	-64	-49	11*	-4	5
SMILES	aSyn UTR inh	KLF5 inhibitor	Wee1 stabilizer	HIF activator	Platelet DG rel
Cc1noc(C)c1S(=O)(=O)N(Cc1ccccc1)C(C)C	3	0	0	0	17
O=c1oc2ccccc2cc1-c1cn2cccnc2n1	-65	-205	-1	0	8
O=C(CN1C(=O)NC2(CCCCC2)C1=O)N1CCN(S(=O)(=O)c2ccccc2)CC1	11	11	1	0	5
c1ccc(-n2nnc3c(N4CCOCC4)ncnc32)cc1	75*	-29	2	-5	10
Cc1cccc(C)c1NC1=C(Cl)C(=O)OC1OC(C)C (centres undefined)	8	6	-3	0	-6
CCC1=[N+](CC(=O)c2ccc(C)cc2)CCn2c(C)ccc21	-194	-20	-1	-1	-2
COc1cccc(C(=O)NCC(=O)N/N=C/c2ccc3c(c2)OCO3)c1	-21	-34	.	-10	11
CCOC(=O)C1CCN(C(=O)Cn2nc(C)n3c(cc4cc(F)ccc43)c2=O)CC1	-11	-13	.	-1	50*
Cc1cccc(NC(=O)C2CC(=O)NC(Nc3nc4ccccc4s3)=N2)c1 (centres undefined)	0	-15	-3	99*	13
NS(=O)(=O)c1ccc(NC(=O)COC(=O)c2ccc(Cl)cc2[N+](=O)[O-])cc1	-15	-14	11*	-1	-1
CCN1/C(=C/C=C/c2oc3ccc(-c4ccccc4)cc3[n+]2CC)Oc2ccc(-c3ccccc3)cc21	140*	15	-1	-4	4
COc1cc(/C=N/N=C(\N)c2nonc2N)ccc1O	-78	-67	-1	3	?
COc1ccc(N2CCc3c(C)nc4c(OC)cc(OC)cc4c32)cc1	7	-43	0	1	-2
CCN1C(=O)/C(=C\N(C(C)=O)c2ccccc2)OC1=S	-60	-22	2	0	-7
Brc1ccc(N=Nc2ccc3ccccc3n2)cc1	95*	-31	-4	-4	69*
COc1ccc(CN(CC(=O)NCC2CCCO2)C(=O)CCC(=O)Nc2nccs2)cc1 (centres undefined)	22	19	.	0	21
CC(Oc1cccc(Cl)c1)C(=O)Nc1ccncc1 (centres undefined)	-3	-22	-4	0	-5
Cc1ccsc1C(=O)NNC(=O)C1C2C=CC(C2)C1C(=O)O (centres undefined)	.	-84	10*	.	.
O=S(=O)(c1ccc(Cl)s1)N1CCCc2cccc(O)c21	-125	-88	9.2*	5	4
Cc1cccc(C(=O)NC(C(=O)Nc2nc(-c3ccccn3)cs2)C(C)C)c1 (centres undefined)	81*	26	0	0	-9
COc1cccc(-c2nnn(CC(=O)N3CCCCC3)n2)c1	-74	-86	.	5	9
CCOC(=O)c1ccc(N2CCOCC2)c(NC(=O)c2c(-c3ccccc3)noc2C)c1	46	50	10*	0	2
COc1ccc(Oc2c(Cl)cnn(-c3ccc(Cl)c(Cl)c3)c2=O)cc1	73*	19	-2	-6	8
O=C(CS(=O)(=O)c1ccccc1)Nc1ccc(N2CCOCC2)cc1	18	-19	-1	20*	-21
Cc1ccc(-c2nn(-c3ccccc3)cc2CSC(=N)N)cc1	119*	-15	2	-5	-1
CCC(=O)c1ccc(N2CCN(C(=O)c3ccc(Br)cc3)CC2)c(F)c1	2	-11	1	86*	5
Cc1cccc(NC(=O)C2CCN(C(=O)N3CCOc4ccccc43)CC2)c1C	16	2	.	0	-2
Cc1c(C(=O)N/N=C/C(C)C)[nH]c2c([N+](=O)[O-])cccc12	68*	2	-3	1	1
